From paper PMC4081100, “A DNA-binding-site landscape and regulatory network analysis for NAC transcription factors in Arabidopsis thaliana”

Legend:
Assay in all cases: universal protein binding microarray (PBM); transcription factors of Arabidopsis thaliana; high values mean tight binding
GST-ANAC092(1-176) = molecular target: T1, GST-ANAC092(1-176) (Arabidopsis thaliana, UniProt Q9FKA0 1-176); conditions: protein: recombinant; tags: GST; chain copies: 2; dsDNA, one strand shown
T1 sequence: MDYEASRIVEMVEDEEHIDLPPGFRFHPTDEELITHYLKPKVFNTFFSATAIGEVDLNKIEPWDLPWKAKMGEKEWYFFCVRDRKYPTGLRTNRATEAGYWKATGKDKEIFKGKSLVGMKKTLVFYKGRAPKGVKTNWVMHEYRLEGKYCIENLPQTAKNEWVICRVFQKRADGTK
Procedure, shortened: (§1)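 GST-tagged proteins (NAC-domain, full-length or DNA-binding-domain) were induced in cells, with zinc acetate supplied for zinc-finger proteins, then purified on glutathione–Sepharose 4B. Each was tested in duplicate at 200 to 500 nM final on custom all-10-mer Agilent 4 × 180K arrays rendered double-stranded by primer extension. The binding value is the normalised enrichment score (E-score) across gapped and ungapped 8-mers.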

GST-ANAC055(1-171) = molecular target: T2, GST-ANAC055(1-171) (Arabidopsis thaliana, UniProt Q9LDY8 1-171); conditions: protein: recombinant; tags: GST; chain copies: 2; dsDNA, one strand shown
T2 sequence: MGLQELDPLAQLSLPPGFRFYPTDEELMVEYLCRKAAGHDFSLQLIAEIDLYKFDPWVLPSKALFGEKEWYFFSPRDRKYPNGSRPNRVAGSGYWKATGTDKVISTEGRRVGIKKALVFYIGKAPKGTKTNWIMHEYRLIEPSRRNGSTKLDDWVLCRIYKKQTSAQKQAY
Procedure, shortened: as §1

GST-ATAF1 NAC domain = molecular target: T3, GST-ATAF1 NAC domain (Arabidopsis thaliana, UniProt Q39013 7-158); conditions: protein: recombinant; tags: GST; chain copies: 2; dsDNA, one strand shown
T3 sequence: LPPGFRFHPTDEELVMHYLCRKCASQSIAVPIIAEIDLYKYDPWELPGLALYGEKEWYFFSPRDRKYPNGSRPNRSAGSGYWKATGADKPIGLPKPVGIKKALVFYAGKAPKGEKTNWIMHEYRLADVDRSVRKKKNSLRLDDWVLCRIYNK
Procedure, shortened: as §1

[1] = molecular target: T4, GST-ANAC092(1-285) full length (Arabidopsis thaliana, UniProt Q9FKA0 1-285); conditions: protein: recombinant; tags: GST; chain copies: 2; dsDNA, one strand shown
T4 sequence: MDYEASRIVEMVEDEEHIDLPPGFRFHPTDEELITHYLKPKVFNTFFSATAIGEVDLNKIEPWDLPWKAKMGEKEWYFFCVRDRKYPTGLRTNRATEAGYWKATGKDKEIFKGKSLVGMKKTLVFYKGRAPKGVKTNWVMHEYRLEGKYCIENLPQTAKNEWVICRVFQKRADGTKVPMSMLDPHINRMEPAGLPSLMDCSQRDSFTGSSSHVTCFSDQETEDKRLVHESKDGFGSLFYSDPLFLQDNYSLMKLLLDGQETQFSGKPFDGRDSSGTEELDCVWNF
Procedure, shortened: as §1

GST-NST2(1-184) = molecular target: T5, GST-NST2(1-184) (Arabidopsis thaliana, UniProt Q9M274 1-184); conditions: protein: recombinant; tags: GST; chain copies: 2; dsDNA, one strand shown
T5 sequence: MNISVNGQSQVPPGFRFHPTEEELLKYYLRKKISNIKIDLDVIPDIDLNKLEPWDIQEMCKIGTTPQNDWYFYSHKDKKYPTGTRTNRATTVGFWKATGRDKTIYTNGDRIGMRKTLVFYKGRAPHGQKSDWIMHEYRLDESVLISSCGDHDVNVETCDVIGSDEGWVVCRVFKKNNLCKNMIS
Procedure, shortened: as §1

GST-SND1(1-203) = molecular target: T6, GST-SND1(1-203) (Arabidopsis thaliana, UniProt Q9LPI7 1-203); conditions: protein: recombinant; tags: GST; chain copies: 2; dsDNA, one strand shown
T6 sequence: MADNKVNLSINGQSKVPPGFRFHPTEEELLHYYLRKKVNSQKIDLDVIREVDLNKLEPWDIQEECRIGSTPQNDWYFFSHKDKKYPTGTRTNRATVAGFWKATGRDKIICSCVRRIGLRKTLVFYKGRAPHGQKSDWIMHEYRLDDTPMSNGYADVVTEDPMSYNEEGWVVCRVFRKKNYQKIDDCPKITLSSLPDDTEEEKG
Procedure, shortened: as §1

GST-VND3 NAC domain = molecular target: T7, GST-VND3 NAC domain (Arabidopsis thaliana, UniProt Q9FH59 12-162); conditions: protein: recombinant; tags: GST; chain copies: 2; dsDNA, one strand shown
T7 sequence: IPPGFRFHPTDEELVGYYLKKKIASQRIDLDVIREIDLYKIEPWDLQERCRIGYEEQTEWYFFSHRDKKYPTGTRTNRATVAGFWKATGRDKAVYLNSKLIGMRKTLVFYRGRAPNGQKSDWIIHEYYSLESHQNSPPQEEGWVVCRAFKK
Procedure, shortened: as §1

GST-VND7 NAC domain = molecular target: T8, GST-VND7 NAC domain (Arabidopsis thaliana, UniProt Q9C8W9 9-158); conditions: protein: recombinant; tags: GST; chain copies: 2; dsDNA, one strand shown
T8 sequence: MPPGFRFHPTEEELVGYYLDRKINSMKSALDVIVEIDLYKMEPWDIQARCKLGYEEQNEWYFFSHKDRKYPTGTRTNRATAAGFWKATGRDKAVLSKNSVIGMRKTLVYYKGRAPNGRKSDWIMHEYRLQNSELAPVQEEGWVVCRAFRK
Procedure, shortened: as §1

GST-WRKY1(266-371) = GST-WRKY1(266-371) (Arabidopsis thaliana, UniProt Q9SI37 266-371); conditions: protein: recombinant; tags: GST; dsDNA, one strand shown
Procedure, shortened: as §1

GST-ANAC019 NAC domain = molecular target: T9, GST-ANAC019 NAC domain (Arabidopsis thaliana, UniProt Q9C932 14-162); conditions: protein: recombinant; tags: GST; chain copies: 2; dsDNA, one strand shown
T9 sequence: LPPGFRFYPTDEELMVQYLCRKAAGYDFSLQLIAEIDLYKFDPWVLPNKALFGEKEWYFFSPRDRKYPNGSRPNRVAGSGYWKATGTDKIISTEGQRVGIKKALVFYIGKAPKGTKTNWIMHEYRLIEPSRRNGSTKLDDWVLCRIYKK
Procedure, shortened: as §1

GST-NAP(1-166) = molecular target: T10, GST-NAP(1-166) (Arabidopsis thaliana, UniProt O49255 1-166); conditions: protein: recombinant; tags: GST; chain copies: 2; dsDNA, one strand shown
T10 sequence: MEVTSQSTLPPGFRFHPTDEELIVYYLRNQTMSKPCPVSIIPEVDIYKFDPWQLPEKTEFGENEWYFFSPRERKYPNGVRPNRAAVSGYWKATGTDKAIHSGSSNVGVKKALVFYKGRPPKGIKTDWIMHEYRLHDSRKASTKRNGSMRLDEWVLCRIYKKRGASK
Procedure, shortened: as §1

GST-NTL8 NAC domain = molecular target: T11, GST-NTL8 NAC domain (Arabidopsis thaliana, UniProt Q9XIN7 14-156); conditions: protein: recombinant; tags: GST; chain copies: 2; dsDNA, one strand shown
T11 sequence: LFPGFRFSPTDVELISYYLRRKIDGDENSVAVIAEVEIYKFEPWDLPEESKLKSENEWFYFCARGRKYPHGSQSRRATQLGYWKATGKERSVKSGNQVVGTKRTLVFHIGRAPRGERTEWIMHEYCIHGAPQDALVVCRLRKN
Procedure, shortened: as §1

GST-NTL6(1-168) = GST-NTL6(1-168) (Arabidopsis thaliana, UniProt Q9SCK6 1-168); conditions: protein: recombinant; tags: GST; chain copies: 2; dsDNA, one strand shown
Procedure, shortened: as §1

GST-NTL6(1-168), sequence (Q9SCK6 1-168): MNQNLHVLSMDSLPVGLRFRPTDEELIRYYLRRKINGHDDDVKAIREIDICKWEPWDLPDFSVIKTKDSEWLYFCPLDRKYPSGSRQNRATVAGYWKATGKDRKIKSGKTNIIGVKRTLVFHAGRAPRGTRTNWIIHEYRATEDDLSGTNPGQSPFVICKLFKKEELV
GST-WRKY1(266-371), sequence (Q9SI37 266-371): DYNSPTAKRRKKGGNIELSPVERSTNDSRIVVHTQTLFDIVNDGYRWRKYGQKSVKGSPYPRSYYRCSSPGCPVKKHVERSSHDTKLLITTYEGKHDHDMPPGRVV

Sequence	binding signal (GST-ANAC092(1-176)) [E-score]	binding signal (GST-ANAC055(1-171)) [E-score]	binding signal (GST-ATAF1 NAC domain) [E-score]	binding signal [1] [E-score]	binding signal (GST-NST2(1-184)) [E-score]	binding signal (GST-SND1(1-203)) [E-score]	binding signal (GST-VND3 NAC domain) [E-score]	binding signal (GST-VND7 NAC domain) [E-score]	binding signal (GST-WRKY1(266-371)) [E-score]	binding signal (GST-ANAC019 NAC domain) [E-score]	binding signal (GST-NAP(1-166)) [E-score]	binding signal (GST-NTL8 NAC domain) [E-score]	binding signal (GST-NTL6(1-168)) [E-score]
AACTTGAC	0.0775	0.105	0.0699	0.088	0.173	0.136	0.152	0.0683	0.425	–	–	–	–
ACACTCAA	0.425	0.174	0.17	0.448	0.184	0.264	0.092	0.185	0.133	0.116	0.07	0.0774	–
ACGCAAGG	0.399	0.106	0.106	0.448	0.226	0.39	0.122	0.128	0.201	0.084	0.2	0.152	–
TACACGCA	0.467	0.382	0.369	0.463	0.363	0.385	0.404	0.385	–	0.415	0.375	–	0.0803
ACACACGC	0.37	0.199	0.135	0.423	0.221	0.221	0.198	0.213	–	0.169	0.0855	–	0.0666
ATACGTAT	0.156	0.379	0.231	0.37	0.186	0.211	0.347	0.293	–	0.281	0.445	–	0.12
AAGCGTAA	0.214	0.0793	0.175	0.3	0.212	0.426	0.13	0.115	–	0.168	0.119	–	0.0576
GCGTAAAA	0.261	0.087	0.185	0.247	0.239	0.407	0.197	0.174	–	0.15	0.0952	0.107	0.0562
AAACGTGT	0.424	0.33	0.339	0.435	0.275	0.214	0.328	0.306	–	0.269	0.249	–	0.0946
ATGACGTA	0.443	0.346	0.374	0.437	0.317	0.446	0.437	0.386	–	0.372	0.404	0.098	0.0683
ATTCCGTG	0.408	0.448	0.3	0.401	0.251	0.135	0.386	0.41	–	0.438	0.329	–	0.129
GTACGAAA	0.38	0.274	0.24	0.413	0.285	0.277	0.294	0.196	–	0.267	0.247	0.116	0.184
CCACGCAA	0.472	0.363	0.235	0.474	0.348	0.41	0.354	0.337	–	0.383	0.305	0.0836	0.116
ATACGAAA	0.393	0.202	0.259	0.421	0.271	0.239	0.296	0.205	–	0.166	0.251	–	0.184
